Assay outcomes: PubChem, several laboratories
Only some compounds are listed: those with a hit (about 4.5% of all), similar ones and a draw of the others.
tim10-1 inh: growth inhibitors of tim10-1 mutant yeast; S. cerevisiae tim10-1 ts strain growth, BacTiter-Glo, 24 h; inhibition, % at 20 µM; 330,000 compounds, 2.2% hits;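 active = inhibition of at least 40%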;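 note: mutant grown at 25 °C; 0% = DMSO wells with yeast and 100% = wells holding no yeast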
TIM10 inh: TIM10 yeast growth inhibition; S. cerevisiae TIM10 strain growth, BacTiter-Glo luminescence, 24 h; inhibition, % at 10 µM; 330,000 compounds, 1.4% hits;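 active = inhibition of 40% or more at the single tested concentration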;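 note: wild-type TIM10 isogenic control strain grown at permissive 25 °C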
PfHsp90 set2: inhibits growth of yeast expressing Plasmodium falciparum Hsp90; S. cerevisiae expressing PfHsp90, BacTiter-Glo ATP, 48 h; yeast lacking PDR1 and PDR3 efflux regulators; inhibition, % at 9.4 µM; 310,000 compounds, 0.32% hits; AID 504621;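 active = every replicate shows inhibition above about 80%, whatever the replicate mean, limit read from the data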;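 note: 0% = DMSO neutral controls and 100% = 20 µM radicicol positive controls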
NLRP3 yeast inh: NALP3 inhibition in yeast; 330,000 compounds, 0.39% hits; inhibition, % at 10 µM; Yeast reconstituted NLRP3/ASC/caspase-1, beta-gal luminescence, 24 h;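 active = inhibition of 50% or more; inactive = inhibition below 50%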;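 note: plate controls were induced DMSO wells for no effect and uninduced yeast grown without galactose for full effect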
tim23-1 inh: tim23-1 yeast growth inhibition; S. cerevisiae tim23-1 growth, BacTiter-Glo luminescence, 24 h; AID 463212; 330,000 compounds, 1.3% hits; inhibition, % at 20 µM;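 active = growth inhibition of the mutant yeast at or above 50%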;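 note: temperature-sensitive mutant grown at 25 °C; plate controls were DMSO-treated mutant yeast for no effect and medium wells lacking yeast for full effect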
SKKanGAS inh: SKKanGAS growth inhibition. S. pyogenes SKKanGAS, kanamycin growth, BacTiter-Glo, 6 h. inhibition, % at 7.5 µM. 300,000 compounds, 1.3% hits. AID 1662;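 active = mean replicate score, as percent of positive control median, at least 50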;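 note: strain carries kanamycin resistance gene driven by streptokinase promoter and grows in 40 µg/ml kanamycin; loss of luminescence reflects streptokinase promoter inhibition or plain growth inhibition; 0% = median of DMSO wells and 100% = positive control at its reference dose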
NALP3 confirm: NALP3 inhibition confirmation in yeast; AID 435006; shares compounds with NLRP3 yeast inh; 1,300 compounds, 81% hits; inhibition, % at 10 µM; yeast expressing human NALP3, luminescence; in the data active = inhibition above about 48%
Casp1-ASC yeast: caspase-1-ASC yeast counter-screen hit; shares compounds with NLRP3 yeast inh; yeast expressing Caspase-1-ASC, luminescence counter screen; inhibition, % at 10 µM; 1,000 compounds, 66% hits; AID 488784
NALP3 yeast rt: confirmation retest of NALP3 inhibitors in yeast. shares compounds with NLRP3 yeast inh. yeast expressing human NALP3, luminescence read-out. inhibition, % at 10 µM. 1,000 compounds, 53% hits. AID 488794
Numbers without * were called inactive. Cut-off read from the data, not from the text of the source, unless noted: active = inhibition above about 50%; inactive = the rest.

For C=C(Cl)COc1ccc2c(CC)cc(=O)oc2c1 the results were tim10-1 inh 14, TIM10 inh -19, PfHsp90 set2 -11, NLRP3 yeast inh 51*, tim23-1 inh 21, NALP3 confirm 44, Casp1-ASC yeast 64* and NALP3 yeast rt 56*.
O=C(C1CCN(S(=O)(=O)c2cccc3nsnc23)CC1)N1CCc2ccccc21 was read as tim10-1 inh 30, TIM10 inh 23, PfHsp90 set2 1, NLRP3 yeast inh -5, tim23-1 inh 0 and SKKanGAS inh 10.
Screening CSc1nnc(C)c(/C=C/Nc2ccc(C)cc2)n1 returned tim10-1 inh 37, TIM10 inh 20, NLRP3 yeast inh 14, tim23-1 inh 38 and SKKanGAS inh 2.
Screening O=C(Cn1cnc2ccccc21)Nc1ccc2c(c1)OCCCO2 returned tim10-1 inh -11, TIM10 inh 3, PfHsp90 set2 -35, NLRP3 yeast inh -5 and tim23-1 inh -6.
Cc1ccccc1COc1ccc(/C=C(\C#N)C(N)=O)cc1 was read as tim10-1 inh 3, TIM10 inh 10, PfHsp90 set2 18, NLRP3 yeast inh 19, tim23-1 inh 11 and SKKanGAS inh 14.
For Fc1cccc(/C=N/Nc2nncc3ccccc23)c1 the results were tim10-1 inh 10, TIM10 inh 18, PfHsp90 set2 12, NLRP3 yeast inh 57*, tim23-1 inh 18, SKKanGAS inh 7, NALP3 confirm 63*, Casp1-ASC yeast 44 and NALP3 yeast rt 38.
For CCc1cc(C(=O)Nc2cc(Cl)ccc2N2CCN(C)CC2)sc1C the results were tim10-1 inh -3, TIM10 inh -2, PfHsp90 set2 7, NLRP3 yeast inh 67*, tim23-1 inh 11, SKKanGAS inh -2, NALP3 confirm 79*, Casp1-ASC yeast 77* and NALP3 yeast rt 73*.
`Cc1ccc(/C=C(\C#N)c2nc3ccccc3[nH]2)s1` gave tim10-1 inh -43, TIM10 inh 22, PfHsp90 set2 18, NLRP3 yeast inh 51*, tim23-1 inh 5, SKKanGAS inh 2, NALP3 confirm 63*, Casp1-ASC yeast 45 and NALP3 yeast rt 47.
`COc1ccc(NC(=O)c2c(NC(=O)CCC(=O)O)sc(-c3ccccc3)c2C)cc1` gave tim10-1 inh 10, TIM10 inh 8, PfHsp90 set2 -2, NLRP3 yeast inh 6, tim23-1 inh 7 and SKKanGAS inh 9.
Screening O=C(NCCC1=CCCCC1)c1ccc([N+](=O)[O-])cc1 returned tim10-1 inh 11, TIM10 inh 8, PfHsp90 set2 18, NLRP3 yeast inh 58*, tim23-1 inh 9, SKKanGAS inh 3 and NALP3 confirm 22.
CCOC(=O)c1sc(NC(=O)C2CCCCC2)nc1C was read as tim10-1 inh 13, TIM10 inh 24, PfHsp90 set2 5, NLRP3 yeast inh 22, tim23-1 inh 35 and SKKanGAS inh -3.
CNc1nc(SCc2ccc(C)cc2)nc2c1CCCC2 was read as tim10-1 inh 28, TIM10 inh 12, PfHsp90 set2 -27, NLRP3 yeast inh 97*, tim23-1 inh 34, SKKanGAS inh 3, NALP3 confirm 99*, Casp1-ASC yeast 99* and NALP3 yeast rt 99*.
`O=C(O)CC(Cc1ccccc1)c1ccc2c(c1)OCO2` (stereo not given) gave tim10-1 inh 3, TIM10 inh -6, NLRP3 yeast inh 0, tim23-1 inh 18 and SKKanGAS inh -6.
`O=C(O)c1ccc(NC(=S)NC(=O)c2cccc(COc3ccccc3)c2)cc1` gave tim10-1 inh 27, TIM10 inh 29, PfHsp90 set2 -25, NLRP3 yeast inh 12, tim23-1 inh 17 and SKKanGAS inh 58*.
